The values that follow come from PubChem BioAssay AID2642 (Johns Hopkins Ion Channel Center, 2010).

Screen size: about 310,000 compounds; about 3,900 (1.3%) were called active.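 The calls were made as follows: active = compounds whose thallium flux B-score, printed positive for inhibition, exceeds three library SD while starting fluorescence stays within three; inactive = the rest.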 This excerpt belongs to a sample that is enriched for actives.

The target of this test is Potassium voltage-gated channel subfamily KQT member 1 (Homo sapiens) (UniProt P51787). In words: KCNQ1 potassium current blockers – cell-based, thallium flux, high-throughput, primary screen (AID 2642).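 Also: channel opened by potassium depolarization with thallium stimulus after 20 min compound exposure.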 The note with it: CHO-K1 KCNQ1, FluxOR thallium flux fluorescence, at 10 µM; active compounds read high.
Chain of Potassium voltage-gated channel subfamily KQT member 1 (Homo sapiens) (P51787 whole entry, looked up): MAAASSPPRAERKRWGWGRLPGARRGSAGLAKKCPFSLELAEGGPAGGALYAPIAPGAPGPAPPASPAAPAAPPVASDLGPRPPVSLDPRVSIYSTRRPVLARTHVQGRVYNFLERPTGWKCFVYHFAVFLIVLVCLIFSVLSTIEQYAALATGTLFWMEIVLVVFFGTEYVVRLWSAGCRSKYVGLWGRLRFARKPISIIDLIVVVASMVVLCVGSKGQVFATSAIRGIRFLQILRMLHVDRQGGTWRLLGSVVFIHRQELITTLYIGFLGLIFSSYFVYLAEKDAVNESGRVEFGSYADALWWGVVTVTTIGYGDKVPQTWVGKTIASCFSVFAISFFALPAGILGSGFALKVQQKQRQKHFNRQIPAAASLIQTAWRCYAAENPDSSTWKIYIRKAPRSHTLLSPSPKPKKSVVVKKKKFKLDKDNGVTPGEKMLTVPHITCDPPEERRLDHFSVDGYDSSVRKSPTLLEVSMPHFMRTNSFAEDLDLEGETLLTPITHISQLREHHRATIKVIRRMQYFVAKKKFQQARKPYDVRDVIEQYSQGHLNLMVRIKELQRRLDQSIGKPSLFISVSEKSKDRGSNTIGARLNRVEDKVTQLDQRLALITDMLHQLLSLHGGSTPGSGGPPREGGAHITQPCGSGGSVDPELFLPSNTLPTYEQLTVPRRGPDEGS
For the compound `Cc1ccc(-n2ncc(C(=O)NC3CC3)c2C2CCN(C(=O)OC(C)(C)C)CC2)c(C)c1`, the B-score result is “inactive”.
With `Cc1ccc(OCCCCc2c(C)n[nH]c2C)cc1`, the B-score result was “inactive”.
As for `Cc1ccccc1C(=O)OC1OC(=O)C(Cl)=C1Nc1ccccc1` (centres undefined), the figure is 11 (active); as for `CCN1CCN(CCNC(=O)c2ccc3c(c2)NC(=O)/C(=C\c2ccc(OC)c(OC)c2)S3)CC1`, “inactive”; as for `O=S(=O)(NCc1ccc(Cl)cc1Cl)c1cccs1`, “inactive”.
In the case of `CC(=O)Oc1c(C(=O)c2nnc(C)o2)c(=O)n(Cc2ccccc2)c2ccccc12` it was “inactive”; in that of `O=C(CCN1C(=O)c2ccccc2C1=O)Nc1ccncc1`, “inactive”.
As for `COc1ccccc1CNC(=O)C1Cc2ccccc2C(=O)O1` (centres undefined), the B-score result was “inactive”.
As for `CC1c2nc3ccccc3n2C(CC(=O)NCCCN2CCOCC2)C(=O)N1Cc1ccccc1` (centres undefined), the entry is “inactive”.
As for `CCCCCCCCCCOC(=O)Cn1c(COc2cccc(OC)c2)[n+](C)c2ccccc21`, the figure is 8 (active); as for `CCN1CC=C2C(C#N)=C(N)C(C#N)(C#N)[C@H](c3ccoc3)[C@H]2C1`, “inactive”.
As for `Cc1ccc(Cl)cc1NC(=O)C1CCCN(c2cnccn2)C1` (centres undefined), the entry is “inactive”; as for `COc1ccccc1N1CCN(C(=O)c2cc3c(-c4ccc(Cl)cc4)nn(C)c3s2)CC1`, “inactive”.
On to `CC1CCC(NC(=O)C2c3ccccc3C(=O)N2Cc2ccc3c(c2)OCO3)CC1` (centres undefined), for which the B-score result was “inactive”.
Take `CNC(=O)c1ccsc1NC(=O)c1ccc(S(=O)(=O)N2CCc3ccccc32)cc1`: the B-score was 7 (active).
As for `Cc1ccc(S(=O)(=O)NC(=O)Nc2nc(-c3ccc(F)c(F)c3)cs2)cc1`, the entry is “inactive”; as for `COCCn1c(SCC(=O)Nc2cc(OC)ccc2OC)nc2c(c1=O)SC(C)C2` (centres undefined), “inactive”.
Regarding `CC(C)OCCCNC(=O)c1cc(Sc2ccc(F)cc2)nc2ccccc12`, the B-score entry was “inactive”.
Take `O=C(COC(=O)c1ccc(S(=O)(=O)N2CCc3ccccc3C2)cc1)NC(=O)NCc1ccco1`: the B-score result is “inactive”.
`CN(C)CCCN1C(=O)CSC1c1ccc([N+](=O)[O-])cc1` (centres undefined): the B-score entry was “inactive”.
For the compound `CC(C)c1ccc(NC(=O)NC2CCCCC2)cc1`, the B-score result is “inactive”.
As for `COc1cccc(NC(=S)NCc2ccco2)c1`, the B-score entry is “inactive”.
`NC(=O)c1cc(-c2cccnc2)nc2ccc(Br)cc12`: the B-score result was “inactive”.
With `CC1Cc2ccccc2N1C(=O)c1cc2sccc2n1Cc1ccccc1` (centres undefined), the B-score was 6 (active).
`Cc1cc(CNC(=O)c2cccc([N+](=O)[O-])c2)c2ccccc2n1`: the B-score result is “inactive”.
Take `N#C/C(=C/c1ccc(N2CCCCC2)o1)C(=O)NCCc1c[nH]c2ccccc12`: the B-score is 7 (active).
On to `O=C1CCc2cc(S(=O)(=O)N3CCC(C(=O)NCc4ccccc4Cl)CC3)ccc2N1`, for which the B-score was 8 (active).
For the compound `CCc1noc(C)c1C(=O)Nc1nc2ccc(OC)cc2s1`, the B-score entry is “inactive”.
`COc1ccc(C(=O)C2CCCN(Cc3ccc4nonc4c3)C2)c(C)c1` (centres undefined): the B-score entry was “inactive”.
As to `O=[N+]([O-])/C(N=Nc1ccccc1)=N\Nc1ccccc1`, the B-score entry was “inactive”.
In the case of `CCCCSCCCNC(=O)C1CCC(CNS(=O)(=O)c2ccc(NC(C)=O)cc2)CC1` (centres undefined), the B-score result was “inactive”.
For `CC(C)(C)NS(=O)(=O)c1ccc(NC(=O)C2CCCO2)cc1` (centres undefined), the B-score result was “inactive”.
Regarding `COc1ccc(C2C(C#N)=C(/N=C/N3CCOCC3)OC3=C2C(=O)CC(C)(C)C3)cc1OC` (centres undefined), the B-score entry was “inactive”.
In the case of `CC(=O)c1cccc(NC(=O)c2ccncc2)c1` it was “inactive”.
Regarding `O=C(NCCN1CCOCC1)/C(=C/c1ccc(F)cc1)NC(=O)c1ccccc1`, the B-score result is “inactive”.
Take `COc1ccc(C2CC(c3cccs3)=NN2c2ccc(F)cc2)cc1OC` (centres undefined): the B-score result is “inactive”.
Take `O=C(NN1CCOCC1)c1cccc(F)c1`: the B-score result is “inactive”.
As to `O=C(Nc1sc2c(c1C(=O)O)CCC2)c1ccccc1F`, the B-score entry was “inactive”.
`CC(C)N(C(=O)Cn1cc(S(=O)(=O)CC(=O)N2CCOCC2)c2ccccc21)C(C)C`: the B-score result was “inactive”.
As for `O=C(c1cc(-c2ccco2)nc2ccccc12)N(Cc1nnc(-c2ccc(Cl)cc2)o1)C1CC1`, the entry is “inactive”; as for `COc1ccc(CCNC(=O)c2ccccc2OCc2ccccc2)cc1`, “inactive”.
As to `CC(C(=O)NCC1CCCCC1)N(C)Cc1cccc(Cl)c1` (centres undefined), the B-score is 8 (active).
As to `Cc1ccccc1NC(=O)Nc1ccccc1N1CCCCC1`, the B-score result is “inactive”.
Regarding `C=C(C)CNC(=O)c1ccc(OC2CCN(C(=O)COC)CC2)cc1`, the B-score result was “inactive”.
With `CCN(Cc1nc2ccccc2c(=O)[nH]1)Cc1cc(=O)oc2cc(C)c(C)cc12`, the B-score result is “inactive”.
In the case of `COc1cccc(NC(=O)CN(C)C(=O)CSCc2nc3scc(-c4cccs4)c3c(=O)[nH]2)c1`, the B-score result is “inactive”.
With `C=CCOc1cccc(C2C(C(=O)c3ccc(C)o3)=C(O)C(=O)N2c2nnc(C)s2)c1` (centres undefined), the B-score is 11 (active).
On to `COc1ccc(CN(C)C(C)C(=O)NC2CCCc3ccccc32)cc1` (centres undefined), for which the B-score entry is “inactive”.
With `CCSc1nsc(NC(=O)Nc2ccccc2OC)n1`, the B-score entry is “inactive”.
As for `FC(F)(F)c1cc(-c2cccs2)nc(NCc2ccco2)n1`, the B-score result is “inactive”.
Consider `O=C(Nn1c(-c2ccccc2)nc2ccccc2c1=O)c1ccc([N+](=O)[O-])cc1`, for which the B-score result was “inactive”.
As for `COc1ccc(/C=C2\CCCC3C2=NN(C(=O)c2scnc2C)C3c2ccc(OC)cc2)cc1` (centres undefined), the B-score is 8 (active).
On to `CCOc1ccc(CN2CCCN(C)CC2)cc1`, for which the B-score result was “inactive”.
Turning to `O=C(Cc1ccsc1)N1CCN(S(=O)(=O)c2cc(C(F)(F)F)cc(C(F)(F)F)c2)CC1`, the B-score result is “inactive”.
In the case of `COc1ccc(/C=N/n2c(C)cc(C)cc2=O)cc1`, the B-score result was “inactive”.
Consider `COc1ccc(-c2nn(-c3ccccc3)cc2C(=O)Nc2nc(CC(C)=O)ns2)cc1`, for which the B-score result was “inactive”.
As to `COc1cc(C(=O)Nc2oc(-c3ccccc3)c(-c3ccccc3)c2C#N)cc(OC)c1OC`, the B-score entry is “inactive”.
As for `CCC(=O)NC(Nc1nc2ccc(C)cc2s1)(C(=O)OC)C(F)(F)F` (centres undefined), the B-score result was “inactive”.
For `Cc1cccc(NC(=S)Nc2ccc(Cl)c(Cl)c2)c1`, the B-score was 7 (active).
Regarding `Oc1c(Br)cccc1/C=N/Nc1c(F)c(F)c(F)c(F)c1F`, the B-score is 7 (active).
With `COc1ccccc1N1CCN(C(=O)c2cn(-c3ccccc3)nc2-c2cccnc2)CC1`, the B-score result is “inactive”.
In the case of `COCOc1cc(O)c(C(=O)/C=C/c2ccc(OCOC)c(OCOC)c2)c(OCOC)c1` it was “inactive”; in that of `Cc1csc(NC(=O)CSc2nnc(-c3cccnc3)o2)n1`, “inactive”.
With `COC(=O)c1cccc(N(C(=O)CNC(=O)c2cccs2)C(C(=O)NCC2CCCO2)c2ccc(OC)c(OC)c2)c1` (centres undefined), the B-score entry was “inactive”.
`COc1cccc(CN2CCN(Cc3ccc4cccc(F)c4n3)CC2CCO)c1` (centres undefined): the B-score entry is “inactive”.
As for `COc1ccc(C(=O)NC2CC(C)(C)Cc3c2cnn3-c2ccccc2C)o1` (centres undefined), the entry is “inactive”; as for `NC(=O)c1ncc(C(F)(F)F)cc1Oc1ccc(F)cc1`, “inactive”.
In the case of `CCCN(CCC)c1nc2c(C)cccn2c(=O)c1/C=C1/SC(=S)N(Cc2ccco2)C1=O`, the B-score was 14 (active).
With `CCn1c(SCCC(C)C)nnc1-c1c[nH]c2ccccc12`, the B-score was 6 (active).
For `C=C(C)C(=O)Nc1cccc(C(C)=O)c1`, the B-score result is “inactive”.
In the case of `CC(NC(=O)Cn1cc(C(F)(F)F)cc(Cl)c1=O)c1ccccc1` (centres undefined) it was “inactive”; in that of `O=C1CCC(=O)N1c1ccc(NCCc2ccccc2F)c([N+](=O)[O-])c1`, “inactive”; in that of `CC(=O)Nc1ccc(N2CCOCC2)c(C(=O)Nc2cccc(C)c2)c1`, “inactive”.
On to `CC(C)[C@H](NC(=O)N1CCn2c1nc1ccccc12)C(=O)NCc1ccc2c(c1)OCO2`, for which the B-score result was “inactive”.
With `Cc1c(Cl)cccc1NC(=O)[C@@]1(CC(=O)O)CC(/C=C/c2ccccc2)=NO1`, the B-score result is “inactive”.
In the case of `COc1cc(C(=O)NCC(=O)N2CC=C(c3ccccc3)CC2)cc(OC)c1OC`, the B-score entry was “inactive”.
On to `COc1ccc(/C=C/C(=O)Nc2ccc(C34CC5CC(CC(O)(C5)C3)C4)cc2)cc1OC`, for which the B-score result was “inactive”.
Consider `CCC(=O)N1CCC(C(N)=O)(N2CCCCC2)CC1`, for which the B-score entry is “inactive”.
For `CCC(=O)OCc1c(C(F)(F)F)nn(C)c1Oc1cccc(C(F)(F)F)c1`, the B-score entry is “inactive”.
In the case of `CN1CCN(CCCNC(=O)c2ccc(/C=C3\Oc4ccccc4N(Cc4ccc(Cl)cc4)C3=O)cc2)CC1` it was “inactive”.
In the case of `CCC[C@@H]1C[C@@]1(CCC)[C@@H](NC(=O)c1ccccc1)c1ccc(C(=O)OC)cc1`, the B-score was 12 (active).
As for `CCc1ccc(NC(=O)CCNS(=O)(=O)c2cccs2)cc1`, the entry is “inactive”; as for `CCOc1cc2c(Cl)ncnc2c(OCC)c1OCC`, “inactive”; as for `Brc1ccccc1/C=N/Nc1nc2ccccc2o1`, “inactive”.
Consider `CCS(=O)(=O)C1=NSC2=NC(=O)/C(=C\c3ccc(OS(=O)(=O)c4ccccc4)cc3)C(=N)N21`, for which the B-score entry is “inactive”.
In the case of `CCSc1nsc(NC(=O)Nc2cccc(C(C)=O)c2)n1`, the B-score is 10 (active).
As to `CC(C)(C)Oc1ncc(Br)c(OC(C)(C)C)n1`, the B-score result is “inactive”.
`O=C(NCCN1CCOCC1)c1ccc(/C=C2\Sc3ccccc3N(Cc3ccc(F)cc3)C2=O)cc1`: the B-score is 10 (active).
As for `Cc1csc(NC(=O)C2=COCCO2)n1`, the B-score entry is “inactive”.
As for `C=CCOC(=O)C1=C(C)NC(SCC(=O)OCC)=C(C#N)C1c1ccc(C)cc1` (centres undefined), the figure is 6 (active); as for `C=CCn1c(SCC(N)=O)nnc1-c1cc2c(s1)CCC(CC)C2` (centres undefined), “inactive”.
Take `O=C(CC1C(=O)NCCN1Cc1ccc(-c2ccccc2)cc1)NCc1ccncc1` (centres undefined): the B-score entry was “inactive”.
For `CC(/C=C/c1ccccc1)=N\NC(=O)C1CC1(C)c1ccccc1` (centres undefined), the B-score is 9 (active).
In the case of `CC(=N\NC(=O)c1cc(Br)ccc1O)/C(=N/O)C(=O)Nc1ccccc1`, the B-score was 9 (active).
As to `CC(=O)Nc1ccc(N2C(=O)CCC2=O)cc1C`, the B-score entry is “inactive”.
With `Cc1cccc(OCC(=O)Nc2ccc(NC(=O)c3ccco3)c(C)c2)c1`, the B-score result is “inactive”.
In the case of `COc1ccccc1CNC(=O)COn1nnc2ccc(S(=O)(=O)N3CCOCC3)cc21` it was “inactive”; in that of `OCCN1CCN(c2nnc(-c3ccccc3)c3ccccc23)CC1`, “inactive”; in that of `COC(=O)c1nc(NC(=O)c2ccc(C(C)(C)C)cc2)n[nH]1`, “inactive”.
As for `N/C(=N\c1nc2ccccc2o1)NC(=O)C(Cc1ccccc1)N1C(=O)c2ccccc2C1=O` (centres undefined), the entry is “inactive”.
With `CCCCNCc1ccc(SC)cc1`, the B-score result is “inactive”.
Take `Cc1ccc(-c2nc(-c3cccnc3)sc2CC(=O)Nc2ccc(C)c(Cl)c2)cc1`: the B-score was 11 (active).
With `COc1ccc(CCNc2ncnc3c2nnn3Cc2ccccc2)cc1`, the B-score result was “inactive”.
In the case of `S=C(NCCCc1ccccc1)Nc1ccc(Br)cc1`, the B-score was 7 (active).
Regarding `Cc1ccc(NC(=O)COc2ccc(-n3ccnc3)cc2)cc1Cl`, the B-score entry is “inactive”.
In the case of `COc1ccc(C)cc1NC(=O)CCC(=O)Nc1nnc(C(F)(F)F)s1` it was “inactive”.
`Cc1cc(C)c(NC(=O)C[N+](C)(C)CC(O)COc2cccc3ccccc23)c(C)c1` (centres undefined): the B-score entry is “inactive”.
As for `CC1CCCN(C(C(=O)Nc2ccc(C(C)C)cc2)c2ccc3c(c2)OCO3)C1` (centres undefined), the figure is 7 (active).
As for `Cc1sc(NC(=O)c2ccc3ncsc3c2)c(C(N)=O)c1C`, the entry is “inactive”.
